According to PubChem BioAssay AID687001 (Broad Institute, 2013):
Entries with a potency or affinity are not part of this list.

Molecular target: Protein S100-A4 (Homo sapiens) (UniProt P26447)
Assay: human S100A4 peptide interaction inhibition curves – biochemical, fluorescence polarization, cherry-picked hits, dose response (AID 687001);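 also: 0% = DMSO neutral control wells and -100% = TFP positive control wells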
Conditions: FP, S100A4/TAMRA-myosin IIA peptide binding; series mostly up to 11 µM; activity change, negative = inhibition: at the top concentration;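 active = signal-lowering compounds whose fitted half-maximal concentration is at or below twice the top tested dose in every run; inconclusive = runs disagree, flat 30 to 70% inhibition, or poor curve fit; inactive = the rest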

Protein S100-A4 (Homo sapiens), sequence (P26447 whole entry, looked up): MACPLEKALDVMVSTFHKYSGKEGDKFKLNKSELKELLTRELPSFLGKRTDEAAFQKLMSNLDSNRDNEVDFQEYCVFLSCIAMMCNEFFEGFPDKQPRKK

Activity change, negative = inhibition, inactive:
Cn1c2ccccc2c(=O)c2ccc(C#Cc3ccc(N)cc3)cc21 35.4%, Cc1ccc2c(nc3s/c(=C\c4ccc(-c5ccccc5C(=O)O)o4)c(=O)n32)c1C 44.5%, C[C@H]1CN([C@@H](C)CO)C(=O)c2cc(-c3cccc(C#N)c3)cnc2O[C@@H]1CN(C)Cc1cccnc1 2.31%, COc1ccc(-c2ccc3c(c2)[C@@H]2[C@@H](CCN2C(=O)NC2CCCC2)[C@H](CO)N3C)cc1 -0.853% [at 10 µM], C[C@@H]1CN([C@@H](C)CO)C(=O)CCCn2cc(nn2)CO[C@H]1CN(C)S(=O)(=O)c1ccc(Oc2ccccc2)cc1 6.47%, COc1ccc(NC(=O)N(C)C[C@H]2Oc3ccc(N(C)C)cc3C(=O)N([C@@H](C)CO)C[C@@H]2C)cc1 -4.59%, CCCCOc1ccc(S(=O)(=O)N2CCN(c3ccc(N4CCN(CC)CC4)nn3)CC2)cc1 1.2%, Cc1cccc(C)c1NC(=O)CN1CCN(c2ccc(C(F)(F)F)cn2)CC1 0.019%, CSc1ccccc1OCc1cc(C(=O)NCCN2CCCc3ccccc32)no1 29.8%, Cc1cc(F)ccc1S(=O)(=O)N1CCCOC1CNC(=O)C(=O)NCc1ccc2c(c1)OCO2 (stereo not drawn) -1.74%, CC(C)(C)c1cc(CCC(=O)N2CCC2)cc(C(C)(C)C)c1O -0.818%, CCCN1[C@H](C(=O)N2CCCCC2)[C@@H](CO)[C@@H]2Cn3c(ccc(-c4ccccc4F)c3=O)[C@@H]21 0.141%, CC(C(=O)NC1CCCCC1)N1C(=O)c2cccc3cccc1c23 (stereo not drawn) -1.77%, CCOC(=O)N1CCN(Cc2nc3cc([N+](=O)[O-])ccc3n2C)CC1 -1.02%, O=C(c1cccc(F)c1)N1CC[C@H]2[C@H](CO)Nc3ccc(-c4ccc(F)cc4)cc3[C@H]21 3.72%, COc1cccc(NC(=O)CC2Oc3ccccc3NC2=O)c1 (stereo not drawn) -1.91%, CCC(=O)N1CC(=O)N2[C@H](CO)[C@H](c3ccc(C#CC4CCCC4)cc3)[C@H]2C1 0.376%, COc1ccccc1CN1[C@H](CO)[C@H]2c3ccccc3N(C(=O)c3cccnc3)C[C@H]21 0.714%, Cc1ccc(C(=O)COC(=O)C2CC3CCCC(C2)C3=O)cc1[N+](=O)[O-] (stereo not drawn) -2.18%, CCCCNC(=O)CNC(=S)N(CCCN1CCOCC1)Cc1cccs1 -2.25%, CCC(c1nc2ccccc2[nH]1)n1c(-c2cccnc2)nc2ccccc21 (stereo not drawn) -4.62%, COCCCNC(=O)c1ccc2sc([C@@H]3O[C@H](CO)[C@H](O)[C@H](O)[C@H]3O)nc2c1 -2.29%, C[C@H](NC(=O)C[C@@H]1C[C@@H]2c3cc(NC(=O)Nc4ccc(C(F)(F)F)cc4)ccc3O[C@@H]2[C@@H](CO)O1)c1ccccc1 0.731%, CO[C@@H]1CN(C)C(=O)c2ccc(NC(=O)c3ccc4c(c3)OCO4)cc2OC[C@@H](C)N(Cc2ccc3c(c2)OCO3)C[C@H]1C 3.91%, COc1ccc2oc(C)c(C(=O)c3ccc(C)cc3)c2c1 -2.59%, CC(C)[C@H](NC(=O)N1CCn2c1nc1ccccc12)C(=O)NCc1ccccc1Cl 5.14%, CN(C)C(=O)c1ccc(-c2ccc([C@@H]3[C@@H](CO)N4CCCCN(CC5CC5)C[C@@H]34)cc2)cc1 6.58%, COc1cc(/C=C2\SC(=S)N(NC(=O)c3cccc(O)c3)C2=O)ccc1O 60.1%, Cc1ccccc1S(=O)(=O)N1C[C@H](O)COC[C@@H]2O[C@@H](CC(=O)NCc3ccccc3Cl)CC[C@H]21 -0.711%, Cc1ccc(OC(=O)N(C)C[C@@H]2OCc3cn(nn3)CCCC(=O)N([C@H](C)CO)C[C@H]2C)cc1 -2.38%, CCOc1cc(/C=N/NC(=O)c2ccc(N(C)S(=O)(=O)c3ccccc3)cc2)ccc1OC -6.58%, COc1ccccc1C(=O)NC(=O)COC(=O)c1ncc(Cl)c(Cl)c1Cl 12.5%, C/C=C/c1ccc([C@H]2[C@@H](CO)N(C(=O)Nc3ccccc3F)[C@H]2C#N)cc1 28.5%, CC1Sc2ccc(S(=O)(=O)N3CCC(C(=O)NCCc4ccccc4)CC3)cc2NC1=O (stereo not drawn) 4.52%, COc1cccc(C2c3[nH]c4ccccc4c3C[C@H]3C(=O)N(C)CC(=O)N23)c1 (stereo partly drawn) -3.55%, C[C@@H]1CN([C@@H](C)CO)C(=O)c2cc(C#CCc3ccccc3)cnc2O[C@@H]1CN(C)CC1CC1 5.32% [at 10 µM], CCCc1cn(CC[C@@H]2CC[C@H](NC(=O)C3CCCC3)[C@H](CO)O2)nn1 -4.03%, CC(=O)Nc1cccc(C(=O)NC2CCCc3c2cnn3-c2ccccc2F)c1 (stereo not drawn) -12.2% [at 5.6 µM]
